Here are results for 47 sequences from the supplement of paper PMC11417369.

± gives the standard deviation of the averaged measurements. The full ranking holds about 25,000 sequences; the median of “ln(normalized median fluorescence intensity)” is about 7.9, and the highest 2% start at about 11. Shown is part of a subset that was picked to be rich in the highest values.

This assay deals with PfAP2-I AP2 domain 3 (GST-tagged). In words: gcPBM binding intensity (ln(normalized median fluorescence intensity)); higher = stronger DNA binding. Put shortly: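 Probes on an Agilent 4 × 180k array were primer-extended, double-stranded and 36 bp long, taken from intergenic genomic regions, with negative controls added. GST-tagged P. falciparum DNA-binding domains from E. coli, about 25 μg on average, were applied to the array for 1 h in 1× PBS containing 1% milk, 0.2 mg/ml BSA, 0.5% salmon testes DNA and 0.03% Triton X-100. Binding intensity, obtained after Alexa488 anti-GST antibody detection and a 488 nm scan, is the highest Masliner-normalised natural-log median intensity across replicate spots of either probe orientation.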
With TATAATTTTTTTTGGGTGCTTGGGTAAATTTTATTA, the “gcPBM binding intensity (ln)” value came to 8.34 ± 0.42.

For “AACTTTTTTATATGCACACATAAACAAGGATATATA [CACACA_site2874]”, the “gcPBM binding intensity (ln)” value was 10.1 ± 0.49.

Turning to “ACAAAACTCTTTAATTGTACAAATATAATATAAAAA [XGTACX_site5690]”, the “gcPBM binding intensity (ln)” value came out at 7.74 ± 0.63.

With “TACTTTTCTTAAAGATGTACGTTTTAAAAATAAAAT [XGTACX_site14]”, the “gcPBM binding intensity (ln)” value stood at 7.81 ± 0.2.

Regarding “AATTTTTTTTTTAGACGTACAAGAAAAAACAAAAAA [XGTACX_site4990]”, the “gcPBM binding intensity (ln)” value came to 8.15 ± 0.55.

Consider “CAAATATACATATGTAGTACATGTTGTAGATAATTT [XGTACX_site2790]”, for which the “gcPBM binding intensity (ln)” value stood at 8.01 ± 0.5.

On to TTAATTAATTTTTCAGTGCAAATAAAAAATATTTAA, for which the “gcPBM binding intensity (ln)” value was found to be 10.4 ± 0.64.

For “TTTTTATAAAATTTTATGAGCTCGGAAAAAATAAAC [GTGCAC_negctrl_site637]”, the “gcPBM binding intensity (ln)” value stood at 8.49 ± 0.48.

For the sequence “AGAATTATTGTTAATGCATGTGGAAGTTAAAATATT [TGCATGCA_site188]”, the “gcPBM binding intensity (ln)” value was found to be 8.48 ± 0.69.

As to “ATACATTCAAAATATACACACATATATCTATAATAT [CACACA_site6576]”, the “gcPBM binding intensity (ln)” value was 7.69 ± 0.65.

“TTTCAAAAAAATAGCTATATTTATATTAATGCACGA [TGCATGCA_negctrl_site63]”: the “gcPBM binding intensity (ln)” value came out at 11.9 ± 0.45.

As to “TTTTTAAAAAAACATACACACAAAAAAAAAAAAAAA [CACACA_site3935]”, the “gcPBM binding intensity (ln)” value was determined as 8.11 ± 0.67.

With “TATCATCTTAATATCGTGCACATTTATAGAACGAAA [GTGCAC_site9992]”, the “gcPBM binding intensity (ln)” value turned out to be 11 ± 0.12.

For the sequence “AATCATTTATTGATGGTGCAATATACCATCTAATGA [GTGCAC_site9440]”, the “gcPBM binding intensity (ln)” value came out at 11.4 ± 0.76.

With GTTTTAACAAAATTAGTGCATTTATCAATTATATAA, the “gcPBM binding intensity (ln)” value is 10.5 ± 0.14.

Consider GTATATCATTTTGGGGTGCTTAAAAATAATGAATAC, for which the “gcPBM binding intensity (ln)” value came to 10.4 ± 0.46.

For “AAATCAAACTTTGGTGTGCACAAATATATACATATA [GTGCAC_site9986]”, the “gcPBM binding intensity (ln)” value is 10.545 ± 0.007.

As for “ATATTTCTGTCAAGCACACATAATATTAAAATATGT [CACACA_site4330]”, the “gcPBM binding intensity (ln)” value was 7.91 ± 0.49.

Take “TTTATTTATCTTTACGCACACACTTGCATGTACAAA [CACACA_site1118]”: the “gcPBM binding intensity (ln)” value was 9.455 ± 0.021.

With CATTATGTACAAAAAGTGCAATATATATTAACACTG, the “gcPBM binding intensity (ln)” value was 11 ± 0.43.

With “TATGTTTACATATACGTGCACATGAATGTATACATT [GTGCAC_site9894]”, the “gcPBM binding intensity (ln)” value was found to be 10.7 ± 0.29.

With “ATGTCAAATTTTTGTGCACACATATATAGTTATTAT [CACACA_site2242]”, the “gcPBM binding intensity (ln)” value is 10.78 ± 0.028.

As to “TGTAGAAATGGGTGCACACACATATAAAATCTATAT [CACACA_site7224]”, the “gcPBM binding intensity (ln)” value came out at 10.4 ± 0.59.

For “CTTGTGCTTTATAGGGTGCACATTTTGTTTTGGTAA [GTGCAC_site9899]”, the “gcPBM binding intensity (ln)” value was 11 ± 0.46.

Turning to “AAAATATAATATAATGCACACATAAACAAAAAAAAA [CACACA_site8161]”, the “gcPBM binding intensity (ln)” value was 10.9 ± 0.74.

Regarding “ATATATATATATTACACACACACAAAAAAAATAAAG [CACACA_site118]”, the “gcPBM binding intensity (ln)” value was found to be 9.07 ± 0.18.

As for “TTATATTTGATAGTTTGTACATATAATTATTATCAT [XGTACX_site5676]”, the “gcPBM binding intensity (ln)” value was 7.86 ± 0.42.

For the sequence “AAAAAGAATATAAGTAGTACAGTGCATATAATAATT [XGTACX_site617]”, the “gcPBM binding intensity (ln)” value turned out to be 10.3 ± 0.37.

As to TACATCATCTATAAGGTGCATTTTAGTTCTATTAAA, the “gcPBM binding intensity (ln)” value was determined as 10.3 ± 0.58.

“ATTGTCAAAACACGCACACACATATACATAATAACA [CACACA_site1742]”: the “gcPBM binding intensity (ln)” value was 8.2 ± 0.37.

As to ATATATATATATATAGTGCAAATATCTTCTTTATAA, the “gcPBM binding intensity (ln)” value amounted to 10.4 ± 0.26.

As to “TAATATATGTATTGCACACCTATAACCATTATTTCT [CACACA_site1498]”, the “gcPBM binding intensity (ln)” value is 10.2 ± 0.38.

With “ATTATATACATATATGCACACAAAAAAATATATATT [CACACA_site8508]”, the “gcPBM binding intensity (ln)” value worked out at 9.04 ± 0.12.

“TCATTTTAATTAAAAGTGCAAAAAATAATATAACTA [GTGCAC_site9968]”: the “gcPBM binding intensity (ln)” value was 9.9 ± 0.18.

Take “GGTTACATTTTATTTTGTACATAAAAATTTTTATTT [XGTACX_site218]”: the “gcPBM binding intensity (ln)” value stood at 8.15 ± 0.53.

“ATACGTATATAATATACATGCATATATAGCACATAC [TGCATGCA_site376]”: the “gcPBM binding intensity (ln)” value worked out at 9.11 ± 0.66.

Take “TATATGTGATAACACGCACACAAATGTATATAATTT [CACACA_site2593]”: the “gcPBM binding intensity (ln)” value turned out to be 8.1 ± 0.28.

As to “ATAAATAATTATATATGTACACATTATGAATGGATA [XGTACX_site8336]”, the “gcPBM binding intensity (ln)” value is 7.78 ± 0.4.

As to “ATATATCTTTATATAGTGCATTAAATATGTTGTAAT [GTGCAC_site9953]”, the “gcPBM binding intensity (ln)” value came to 11.5 ± 0.54.

Take “TTTTCTTGATTTTGTAGTACATTTTTACGATATTTT [XGTACX_site63]”: the “gcPBM binding intensity (ln)” value turned out to be 7.94 ± 0.55.

For “GAAAAATTAAAAATAACACACACATATATATATTTA [CACACA_site8896]”, the “gcPBM binding intensity (ln)” value came out at 7.56 ± 0.4.

Turning to CATCATCTTTTAAAGGTGCATAATAATATTGTTAAT, the “gcPBM binding intensity (ln)” value came to 11.4 ± 0.69.

Consider TTTTTTTGTTAAAAGGTGCTAATATATATAAGTGCT, for which the “gcPBM binding intensity (ln)” value is 10.1 ± 0.45.

For “ATAATAAAAATAAGAGAATAAAAATGCAATTTAATG [CACACA_negctrl_site878]”, the “gcPBM binding intensity (ln)” value is 7.95 ± 0.47.

On to “TACCTTTTTTGTTTTATGCACACCATATAACCAAGG [CACACA_site30]”, for which the “gcPBM binding intensity (ln)” value turned out to be 10.3 ± 0.33.

“TTCATATATTATTATGCATGTTCATAAATTATCTAA [TGCATGCA_site896]”: the “gcPBM binding intensity (ln)” value stood at 7.88 ± 0.58.

Consider “ATGAATAAATGAACATGTACATATATATATATATTA [XGTACX_site5005]”, for which the “gcPBM binding intensity (ln)” value was 7.76 ± 0.47.
